Most compounds without a hit are left out; they make up all but 8.9% or so of the library.
DRD3 agonist: qHTS of D3 Dopamine Receptor Agonist: qHTS; D(3) dopamine receptor (Homo sapiens), P35462; D3R DiscoveRx beta-arrestin cells, luminescence, 90 min; max activation, %; 410,000 tested, 0.58% active; AID 652048, 2013; in the data active = max activation above about 30%; note: 0% is about no effect
Target sequence (P35462 whole entry, looked up): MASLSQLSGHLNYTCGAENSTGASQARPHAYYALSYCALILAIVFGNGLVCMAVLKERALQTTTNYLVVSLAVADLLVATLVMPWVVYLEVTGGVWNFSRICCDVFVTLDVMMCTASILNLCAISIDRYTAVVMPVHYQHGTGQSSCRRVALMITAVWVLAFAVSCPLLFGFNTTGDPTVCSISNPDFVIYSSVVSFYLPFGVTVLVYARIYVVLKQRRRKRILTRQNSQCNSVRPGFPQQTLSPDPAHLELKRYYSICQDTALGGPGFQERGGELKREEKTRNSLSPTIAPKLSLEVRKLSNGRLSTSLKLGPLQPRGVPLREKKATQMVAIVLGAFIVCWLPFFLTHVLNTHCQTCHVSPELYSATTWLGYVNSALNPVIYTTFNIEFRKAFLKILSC
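Agonist-mode cell screen: cells plated at 1500/well and incubated overnight at 37 °C, then exposed to library compounds for 90 min at 37 °C. Detection reagent was added for 30–60 min at room temperature, and luminescence was read.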
KB-3-1 tox: qHTS assay for MDR1-selective chemotherapeutics: Primary screen using the parental adenocarcinoma cell KB-3-1 | Potency, µM (titrated, usually from 46.1 µM), actives largely listed as cytotoxic | 400,000 tested, 1.4% active | KB-3-1 viability, CellTiter-Glo ATP luminescence, 72 h | AID 1347075, 2019; note: potency is the fitted concentration of half-maximal effect; % is set by controls: 0 for no effect and ±100 for the full control effect; nearly all actives have a fitted effect of over 60% in size
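Cells are dispensed, compounds pinned in, plates held at 37 °C for 72 h, then CellTiter-Glo is added and luminescence read after 10 minutes. Cell line: parental KB-3-1 in phenol-red-free DMEM, 10% FBS.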
SW480 rereplic: A quantitative high throughput screen for small molecules that induce DNA re-replication in SW480 colon adenocarcinoma cells; AID 624297, 2012; SW480 DNA re-replication, Hoechst DNA content imaging, 48 h; 340,000 tested, 1.8% active; Potency, µM (highest dose often 46.1 µM), without a hit: at the highest dose re-replication activation, actives largely listed as activators; note: potency is the fitted concentration of half-maximal effect; % of control where 0% means no effect; nearly all actives have a fitted effect of over 55% in size
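Cells (250 per well) received 23 nL compound or DMSO by pin tool and were kept 48 hr at 37 C, 5% CO2. Nuclei were then stained with Hoechst for 40 min and scanned for DNA content.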
MCF10A rerep: A quantitative high throughput screen for small molecules that induce DNA re-replication in MCF 10a normal breast cells; MCF 10A DNA re-replication, Hoechst nuclear intensity, 48 h; Potency, µM (doses to about 46.1 µM), for the others: top-dose activity, positive = re-replication, hits mostly activators; 350,000 tested, 2.9% active; AID 624296, 2012; note: potency is the fitted concentration of half-maximal effect; % of control where 0% means no effect; nearly all actives have a fitted effect of over 50% in size
KB-V1 cytotox: qHTS assay for MDR1-selective chemotherapeutics: Primary screen using the drug-selected MDR subline cells KB-V1 | KB-V1 MDR cells viability, CellTiter-Glo, 72 h | 400,000 tested, 3.4% active | Potency, µM (titrated, usually from 46.1 µM), actives largely listed as cytotoxic | AID 1347076, 2019; note: potency is the fitted concentration of half-maximal effect; % is set by controls: 0 for no effect and ±100 for the full control effect; nearly all actives have a fitted effect of over 60% in size
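Compound-treated KB-V1 multidrug-resistant cells, 72 h, 37 degrees C; viability by CellTiter-Glo. Fitted qHTS curves give the values.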
D3 antag: qHTS of D3 Dopamine Receptor Antagonist: qHTS. D(3) dopamine receptor (Homo sapiens), P35462. D3R cells, DiscoveRx beta-arrestin luminescence, antagonist mode; hits give low values. max response, negative = inhibition, %. 360,000 tested, 2.5% active; in the data active = max response below about -50%; inconclusive = no clear call, values can overlap the other calls; note: % is set by controls: 0 for no effect and ±100 for the full control effect
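Cells plated overnight at 1500 cells/well, then exposed to library compounds with dopamine controls for 90 minutes at 37 degrees C. DiscoveRx reagent added for 30–60 minutes at room temperature; luminescence read, quantitative HTS format.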
Numbers without * were called inactive; i = inactive; ? = inconclusive; / = no result given; ! = a repeat was not active. Unless noted, calls come from the whole dose curve; as a rule, active = well fitted curve in the direction sought with a large enough effect; inconclusive = small, poorly fitted or top-dose-only effect, or another doubt; inactive = no such curve, though single readings can be large; an effect the other way counts as inactive or inconclusive.

SMILES	DRD3 agonist	KB-3-1 tox	SW480 rereplic	MCF10A rerep	KB-V1 cytotox	D3 antag
O=C(c1ccc(Cl)cc1)N1CCC(c2nc3ccccc3o2)CC1	9.6	/	/	/	/	/
Cc1c(Cl)cccc1NC(=O)CN1C(=O)COc2ccc(S(=O)(=O)Nc3ccccc3)cc21	-7.0	i	/	/	i	/
CN(c1ccccc1)S(=O)(=O)c1cc(C(=O)N2CCN(c3ccccn3)CC2)ccc1Cl	-2.6	?	-3.9%	7.4%	23.1µM*	0.0
COc1cccc(C(=O)NCCS(=O)(=O)N2CCCCC2)c1	-2.2	i	-0.6%	-2.3%	i	4.6
O=S(=O)(c1ccccc1)c1cnn(-c2ccccc2)c1-c1ccc(Cl)cc1	-4.1	?	11.1%	6.7%	14.6µM*	-26.5
COc1ccc(Cc2nc3ccc(C(=O)NCc4cc(Br)ccc4OC)cc3o2)cc1	-19.9	/	/	/	/	/
COc1ccc(NC(=O)C(=O)NCCC2CCCCN2S(=O)(=O)c2cccs2)cc1 (configuration not stated)	-1.5	2.59µM*	4.47µM*	2.06µM*	1.84µM*	4.9
CCOc1ccc(CCNC(=O)Cn2cccc2C(=O)c2ccccc2C)cc1OCC	11.2	i	-5.0%	-0.6%	4.61µM*	1.1
CC(C)(Oc1ccc(C2CCCc3ccccc32)cc1)C(=O)O (configuration not stated)	-9.8	/	-10.8%	-2.2%	/	/
O=C(OCc1cc(=O)c(OC(=O)c2ccccc2)co1)c1ccccc1	2.5	i	0.1%	1.7%	?	6.0
N[C@@H](C(=O)N[C@@H]1C(=O)N2C(C(=O)O)=C(Cl)CC[C@H]12)c1ccccc1	1.5	/	/	/	/	/
O=C(O)c1ccc(/C=N/NC(=O)c2cc(-c3cccs3)nc3ccccc23)cc1	-1.3	i	-2.1%	?	?	8.9
S=C(NCC1CCCCC1)Nc1ccc(Oc2ccccc2)cc1	8.5	?	0.2%	18.4µM*	?	-5.0
CC(C)n1c(=O)c2c(O)cc(=O)oc2c2ccccc21	1.7	i	13.5%	?	6.51µM*	22.4
COc1ccc(C(=O)CCNc2cccc(Cl)c2)cc1	-17.9	i	-0.2%	-5.7%	i	-9.5
CN(C)CCC=C1c2ccccc2C=Cc2ccccc21	-94.5	i	?	0.6%	?	-119.8*
C/C(=N\NC(=O)c1ccccc1OCc1ccc(F)cc1)c1ccccn1	-11.1	11.6µM*	2.0%	24.0%	?	-16.2
CC1CCCCN1C(=O)CSc1nnc(-c2cccnc2)n1C1CCCCC1 (configuration not stated)	5.1	i	-1.3%	0.3%	14.6µM*	14.6
CCCN(CC(=O)Nc1cc(Cl)ccc1Cl)C(=O)c1ccc(N2CCCC2=O)cc1	9.3	?	-4.0%	2.3%	7.31µM*	2.6
Cc1ccc(NC(=O)CCN2CCN(C/C=C/c3ccccc3)CC2)cc1C	-8.8	i	7.4%	?	3.26µM*	-6.9
O=C(COC(=O)C1CCN(S(=O)(=O)c2ccccc2C(F)(F)F)CC1)NCc1ccc(F)cc1	256.7*	i	2.3%	7.0%	i	-17.8
CC(C)(C)S(=O)(=O)N1Cc2cc(CO)cc(CCO)c2[C@@H]1CCO	8.5	i	0.6%	2.3%	i	0.0
CCc1ccccc1NC(=O)c1cn(C)c(=O)c2ccccc12	-1.3	i	/	/	?	/
Cc1ccc(Cn2cccc2C2=NC(C)(C)CO2)cc1	6.4	i	/	/	?	/
CCc1ccc(NC(=O)C(=O)NCCN2CCN(C(=O)c3ccco3)CC2)cc1	72.5*	i	2.4%	?	i	25.4
SMILES	DRD3 agonist	KB-3-1 tox	SW480 rereplic	MCF10A rerep	KB-V1 cytotox	D3 antag
Cc1coc2c1C(=O)C(=O)c1c-2ccc2c(C)cccc12	5.9	9.2µM*	5.17µM*	?	9.2µM*	-20.2
Cc1ccc(NC(=O)CN2CCC(Cc3ccccc3)CC2)cc1S(=O)(=O)N(C)C	-26.6	i	11.6µM*	?	?	-21.3
O=C(O)Cc1sc(Nc2cccc3ccccc23)nc1-c1ccc(Cl)cc1	0.9	i	5.5%	7.31µM*	i	-9.1
O=C(N/N=C/c1ccc([N+](=O)[O-])o1)c1cc(-c2ccncc2)nc2ccccc12	-20.5	?	?	5.01µM*	?	-23.5
O=C(/C=C/c1cccs1)Nc1cccc(NC(=O)/C=C/c2cccs2)n1	-7.1	23.1µM*	-0.7%	18.4µM*	23.1µM*	7.8
CN1CCCC1CCOC(C)(c1ccccc1)c1ccc(Cl)cc1 (configuration not stated)	/	i	7.08µM*	13.5%	?	-101.4*
Cc1ccc(N2CCN(C(=O)c3cn(C)c4ccc(S(=O)(=O)N(C)C5CCCCC5)cc4c3=O)CC2C)cc1 (configuration not stated)	4.4	?	/	/	i	/
Cc1nc(N2CCCC2)c2c(C(=O)Nc3cccc(C)c3C)c(C)oc2n1	4.4	/	/	/	/	/
O=C(c1ccccc1Br)N1CCN(c2ccccn2)CC1	33.0*	i	-0.7%	0.7%	i	-11.0
CCCCn1c(SCC(=O)N2c3ccccc3CCc3ccccc32)nc2c1c(=O)n(C)c(=O)n2C	1.6	i	-1.6%	9.2%	?	-13.2
O=C1[C@H]2[C@@H](c3ccccc3)N[C@]3(CCCN(Cc4ccco4)C3=O)[C@H]2C(=O)N1Cc1ccccc1	-2.9	i	/	/	i	-56.0*
O=C(Nc1ccc(F)c(F)c1)C1CCCN1S(=O)(=O)c1cccc2nsnc12 (configuration not stated)	4.2	i	/	/	i	/
CCOC(=O)/C(=C\C=C1/Sc2ccccc2N1CC)C(C)=O	11.3	i	0.3%	7.7%	5.17µM*	13.5
Cc1c(C)n(C)c2ccc(C(=O)NCCCN3CCN(c4ccc(F)cc4)CC3)cc12	-18.7	i	?	7.4%	i	-55.6*
CCc1nn(CC(=O)NCc2ccc(OC)c(OC)c2)c(=O)c2cc3sc(C)cc3n12	3.6	/	/	/	/	/
COc1cc(-c2nnc(-c3ccco3)o2)ccc1OCc1ccccc1	30.3*	?	19.3%	16.4%	4.11µM*	36.4
CCOC(=O)c1c(C)[nH]c(C)c1C(=O)CSc1nc2ccccc2c(=O)n1-c1ccc(Cl)cc1	3.4	?	?	?	10.3µM*	8.0

Assay outcomes deposited in PubChem by National Center for Advancing Translational Sciences (NCATS).
